In PubChem BioAssay (NCI):
This is part of a sample that, as a whole, favours compounds with a hit. Of some 83,000 tested, about 20% had one in any assay.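 Interpretation: 100, growth as untreated; towards 0, rising growth inhibition; 0, no net growth; 0 to -100, cell death. Compounds scoring below 10 were considered active.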 Unmarked numbers belong to inactive results. Calls of active or inactive are those of the source.

test system: SK-MEL-28 melanoma; assay: NCI-60 one-dose screen, 48 h (100 = growth as untreated, 0 = no growth, -100 = all killed); settings: 10 µM unless noted
Description: Growth inhibition of the SK-MEL-28 human tumor cell line is measured as a screen for anti-cancer activity. Cells are grown in 96 well plates and exposed to the test compound for 48 hours. Compounds are tested at a single concentration, which is 10^-5 M for most compounds. The reported endpoint is percent growth (GI% or GIPRCNT), where numbers from 0 - 100% represent growth inhibition, and numbers from -100% - 0 represent cell death. For example, a value of 40 represents 60% growth inhibition. A value of 0 means no net growth occurred over the course of the experiment. A value of -40 indicates 40% of cells at the beginning of the experiment died by the end of the experiment. A value of -100 means all cells are dead at the end of the experiment.
NCI-60 Human Tumor Cell Lines Screen was performed using the standard one-dose NCI protocol, which is described in more detail at https://dtp.cancer.gov/discovery_development/nci-60/default.htm.
Compounds with GIPRCNT values below 10 were considered active. Activity score was based on GIPRCNT using the following formula: […]
Score is 0 for GIPRCNT values of 100 or above, 50 for GIPRCNT values of 0, and 100 for GIPRCNT values of -100.

Row | SMILES | growth
1 | O=c1[nH]c(-c2cccc(F)c2)cc2cc(F)ccc12 | 61.7%
2 | FC(F)(F)c1ccc2c(Nc3cccc(C4CC(c5ccccc5)=NN4c4ccc(Cl)cc4)c3)ccnc2c1 (stereo not given) | 48.6%
3 | CC[C@]12C=CCN3CC[C@@]4(c5ccc(OC)cc5N(C)[C@H]4[C@@](O)(C(=O)OC)[C@@H]1OC(=O)CCC(=O)O[C@H]1CC[C@H]4[C@@H]5CC[C@H]6CC(=O)CC[C@]6(C)[C@H]5CC[C@]14C)[C@@H]32 | 46.5%
4 | Fc1ccc(N/N=C/c2ccc(-n3cccn3)cc2)cc1 | 112%
5 | CCCn1c2cc(OCc3cn(-c4ccc(Br)cc4)nn3)ccc2c2ccnc(C)c21 | 80.3%
6 | Cc1ccc(C(=O)/C(=C/c2ccc([N+](=O)[O-])cc2)S(=O)Cc2ccccc2)cc1 (stereo not given) | 17.1%
7 | Cc1nc2sc(C(=O)Nc3cccc4ccccc34)c(N)c2cc1C(C)O (stereo not given) | 66.9%
8 | N#Cc1nc(-c2ccccc2)oc1S(=O)(=O)NCC(c1ccc(Cl)cc1)N1CCCCC1 (stereo not given) | 96.3%
9 | COc1ccccc1N1CCN(CCCOc2ccc(C(=O)/C=C3/C(=O)Nc4ccccc43)cc2)CC1 | 86.1%
10 | CCOC(=O)c1c(-c2ccc(O)cc2)c(C#N)c2c(C#N)c(N)nn2c1N | 68.6%
11 | O=C(NC[C@H](O)CN1CCc2ccccc2C1)c1cc(NC2COC2)ncn1 | 88.3%
12 | O=C(Nc1ccc(N=Cc2ccccc2O)cc1)NC1C=c2ccccc2=CC1 (stereo not given) | 99.8%
13 | O=c1[nH]c2ccccc2cc1-c1nc2ccc(Cl)cc2[nH]1 | 72.4%
14 | CCCCCOC(=O)c1ccccc1O | 110%
15 | CC(=O)c1ccc(NC(=O)CSc2nnc(-c3cc(-c4ccc(Cl)cc4)nc4ccccc34)o2)cc1 | 107%
16 | O=C(Nc1nc2ccc(C(F)(F)F)cc2s1)c1cc(Cl)ccc1O | 26.6%
17 | CSc1nc(-c2ccco2)c2c(N)[nH]nc2n1 | 112%
18 | CC(=O)OCC1SC(OC(C)=O)C(NC(=O)/C=C/CCl)C(OC(C)=O)C1OC(C)=O (stereo not given) | 112%
19 | CCOCc1cc(C(C)(C)C)ccc1O | 106%
20 | C=C1C(=O)O[C@H]2[C@H]1CCC(/C=N/c1ncc(Br)cc1N)=C\CC[C@@]1(C)O[C@@H]21 | -25.8% (active)

Row | SMILES | growth
21 | C=C(C)[C@@H]1CC[C@]2(C(N)=O)CC[C@]3(C)[C@H](CC[C@@H]4[C@@]5(C)CCCNC(C)(C)[C@@H]5CC[C@]43C)[C@@H]12 | 85.1%
22 | C#CCN1C(=O)c2ccccc2N(CC#C)C12CCN(Cc1cn(CC(=O)Nc3ccccc3C(N)=O)nn1)CC2 | 93.4%
23 | Cc1cccc(C)c1NCc1nnc(-c2ccc(O)cc2)o1 | 102%
24 | O=C(NCc1ccccc1)c1ccc2c(c1)NC(=O)[C@@H]1CCCN21 | 103%
25 | COc1cc(/C=C/C(=O)/C=C/c2cc3ccc(Cl)cc3[nH]c2=O)ccc1O | 98.8%
26 | C=C1C(=O)O[C@H]2[C@H]1CC/C(COC(=O)NCc1nc3ccccc3[nH]1)=C\CC[C@@]1(C)O[C@@H]21 | 73.1%
27 | CCOC(=O)C1CCN(S(=O)(=O)/N=C2/NC(=O)NC2=C(Cl)Cl)CC1 | -8.67% (active)
28 | CN(C)CSc1nc2ccccc2s1 | 108%
29 | CO[C@@]12C=C[C@@]34CCC(=O)N3c3ccccc3[C@@H](O1)C4C2 | 113%
30 | CC(C)C1=C[C@@]23CC[C@H]4[C@](C)(COCCC#N)CCC[C@]4(C)[C@H]2C[C@@H]1[C@@H]1[C@H]3[C@@H](OCCC#N)CC[C@@H]1OCCC#N | 48.7%
31 | CCC[S@@](=O)c1ccc2nc(NC(=O)OC)[nH]c2c1 | 89.3%
32 | C=CCn1c(SCC(=O)Nc2ccc(C(=O)/C=C/c3ccc(Cl)cc3)cc2)nnc1-c1cc(OC)c(OC)c(OC)c1 | 106%
33 | COC(=O)c1cc2c3c(cc(O)c2[nH]1)N(C(=O)C1Cc2cc(OC)c(OC)c(OC)c2N1)CC3CCl (stereo not given) | -6.29% (active)
34 | O=C1Nc2ccc(Br)cc2/C1=N\N=C/c1cn(Cc2ccccc2)c2ccccc12 | 105%
35 | O=c1c2ccccc2oc2ccc(OCCCCCCN3CCCCCC3)cc12 | 38.5%
36 | COc1cc(NC(=O)c2cc(O)c(C/C=C(\C)CCC=C(C)C)c(O)c2)cc2c1O[C@]1(C)CC[C@@H](O)C(C)(C)[C@H]1C2 | 8.85% (active)
37 | C=C1C(=O)O[C@H]2[C@H]1CC/C(COC(=O)Nc1nc3ccccc3[nH]1)=C\CC[C@@]1(C)O[C@@H]21 | 61.4%
38 | CCSc1ccc(C2C(Br)C(=O)N2c2cc(OC)c(OC)c(OC)c2)cc1 (stereo not given) | 56.7%
39 | C=CCn1c(SCC(=O)Nc2ccc(C(=O)/C=C/c3cc(OC)c(OC)c(OC)c3)cc2)nnc1-c1ccccc1 | 110%
40 | COC(=O)c1cncc(C(=O)Nc2ccc(-n3cnc4ccccc43)cc2)c1 | 103%
